We go through 17 compounds from PubChem BioAssay (NCATS).

Inconclusive results are not listed. Unmarked numbers belong to inactive results. Activity calls are given as the source filed them. Calls come from the whole dose curve; as a rule, active = well fitted inhibition curve with a large enough effect; inconclusive = small, poorly fitted or top-dose-only effect; inactive = flat fitted curve, though single readings scatter.

What all share (assay): Cytotoxic Profiling of Annotated Libraries Using Quantitative High-Throughput Screening (AID 1296008); note: nearly all actives have a fitted effect of over 60% in size
What all share (conditions): Five cell lines viability, CellTiter-Glo ATP luminescence, 48-72 h; max response: stronger effect = lower value
For orientation: ATP-based viability assays read luminescence as a measure of living cells.

One test relates to CRL-7250. The procedure, abridged:
(§1)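 Cells exposed to compounds for 48 or 72 hr at 37 degrees Celsius. Viability read as ATP-coupled luminescence with CellTiter-Glo after 10 min at room temperature.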

Another test deals with HEK293. The procedure, abridged: as §1
Another test deals with HaCat. The procedure, abridged: as §1
The test system of the next test is KB-3-1. The procedure, abridged: as §1
The test system of another test is NIH3T3. The essentials: as §1
% is set by controls: 0 for no effect and ±100 for the full control effect; potency is the fitted concentration of half-maximal effect.

Consider `CC1=CC2/C=C(\C)CC[C@@H](O)[C@@H](O)[C@@H]3O[C@@H]3C(=O)[C@]23C(=O)N[C@@H](CC(C)C)[C@@H]3[C@@H]1C` (stereo not given in full), for which the max response in the test on CRL-7250 was -29.8%; in the test with HEK293, 1.09%; with HaCat it was -27.7%; in the test on KB-3-1, -2.72%; in the test on NIH3T3, 1.23%.

With `C=CC[C@]12C[C@@H](OC)C(=O)C(OC)=C1O[C@@H](c1cc(OC)c3c(c1)OCO3)[C@@H]2C`, the max response with CRL-7250 is 4.3%; in the test on HEK293, -8.3%; with HaCat, -13.8%; in the test with KB-3-1, -1.19%; with NIH3T3 it was -4.29%.

For the compound `Cc1ccc(F)cc1C(=O)Nc1ccc(C(=O)N2Cc3cccn3Cc3ccccc32)c(Cl)c1`, the max response with CRL-7250 is -11.2%; in the test with HaCat, -26.5%; in the test with KB-3-1, -16%; in the test on NIH3T3 it was -21.1%. Moreover, in the test on HEK293, the Potency was 9.2 µM (active).

For `C=C1[C@H](OC(C)=O)[C@H]2[C@@H](OC(C)=O)[C@](C)(OC(C)=O)C[C@]2(OC(C)=O)C(=O)[C@H](C)/C=C/C(C)(C)C(=O)[C@H](OC(=O)C(C)C)[C@H]1OC(C)=O`, the max response in the test with CRL-7250 is 0.468%; in the test with HEK293 it was 1.22%; in the test with HaCat it was -2.43%; in the test on NIH3T3, 2.17%. Besides, the compound was classed as inactive in the test on KB-3-1.

As to `C=CC(C)(O)CC/C=C(\C)C(=O)OC1C(O)C(CO)OC(OC(=O)C23CCC(C)(C)CC2C2=CCC4C5(C)CCC(OC6OC(COC7OCC(OC(C)=O)C(O)C7OC7OC(COC(C)=O)C(O)C(O)C7O)C(O)C(O)C6O)C(C)(C)C5CCC4(C)C2(C)C(O)C3O)C1OC1OCC(OC2OCC(O)C(OC3OCC(O)C(O)C3O)C2O)C(O)C1O` (stereo not given), the max response was -9.65% in the test on CRL-7250; -3.37% in the test on HEK293; -19.8% with HaCat; 4.25% in the test on KB-3-1; -2.07% in the test on NIH3T3.

Take `O=C(Nc1ccn[nH]1)c1c(F)cccc1F`: the call in the test on CRL-7250 and with KB-3-1 was inactive. Moreover, the max response is 4.81% in the test on HEK293, -3.04% in the test on HaCat and 3.6% in the test with NIH3T3.

As to `C=CCC1=C[C@]2(OC)[C@H](C)[C@@H](c3ccc(O)c(OC)c3)O[C@]2(OC)CC1=O`, the max response in the test on CRL-7250 was -0.729%; in the test with HEK293, 0.3%; in the test on HaCat it was 3.92%; in the test with KB-3-1, 5.23%; with NIH3T3, 0.772%.

Consider `COc1cc([C@H]2c3cc(O)c(OC)cc3C[C@@H](CO[C@@H]3O[C@H](CO)[C@@H](O)[C@H](O)[C@H]3O)[C@@H]2CO)ccc1O`, for which the max response is -6.95% in the test with CRL-7250, -2.47% in the test on HEK293, -4.19% in the test with HaCat and -0.225% with NIH3T3. Moreover, the compound was classed as inactive with KB-3-1.

With `C/C1=C\[C@H]2OC(=O)[C@@H](C)[C@@H]2CC/C(C(=O)O)=C/CC1`, the max response is -1.29% in the test on CRL-7250; -16.7% in the test with HEK293; -0.286% in the test with HaCat; -0.178% in the test on KB-3-1; -2.73% in the test with NIH3T3.

Consider `CC(=O)O[C@H]1C[C@@](O)(C(C)C)C2[C@@H](OC(=O)c3ccc(O)cc3)C[C@@]3(C)O[C@H]3C[C@]21C` (stereo not given in full), for which the max response with CRL-7250 is -0.746%; in the test with HEK293, -5.37%; in the test on HaCat, -5.18%; in the test with KB-3-1, 2.79%; in the test with NIH3T3, -4.8%.

On to `Cc1cnc(NC(=O)Nc2cc(Br)c(C)cc2OCC2CNCCO2)cn1` (stereo not given), for which the Potency with CRL-7250 was 13 µM (active); with HEK293, 1.3 µM (active); in the test with KB-3-1, 14.6 µM (active); with NIH3T3 it was 2.31 µM (active). For the same compound, the max response in the test on HaCat was -19%.

Turning to `CC1(C)CC[C@]2(C(=O)O[C@@H]3O[C@H](CO[C@@H]4O[C@H](CO)[C@@H](O)[C@H](O)[C@H]4O[C@@H]4O[C@H](CO)[C@@H](O)[C@H](O)[C@H]4O)[C@@H](O)[C@H](O[C@@H]4O[C@H](CO)[C@@H](O)[C@H](O)[C@H]4O)[C@H]3O)CC[C@]3(C)C(=CCC4[C@@]5(C)CC[C@@H](O)[C@@](C)(C(=O)O[C@@H]6O[C@H](CO)[C@@H](O)[C@H](O)[C@H]6O)C5CC[C@]43C)[C@@H]2C1` (stereo not given in full), the call in the test on CRL-7250 and in the test with KB-3-1 was inactive. For the same compound, the max response is -9.43% with HEK293, -7.02% with HaCat and 1.8% in the test on NIH3T3.

In the case of `CC/C=C/CC1=C(CCCCC(CCC(=O)O)OC(C)=O)CCC1=O` (stereo not given), the max response in the test with CRL-7250 was -18.8%; in the test with HEK293, -16.2%; with HaCat, -33.4%; with KB-3-1 it was -6.15%; in the test on NIH3T3, -0.117%.

Turning to `C=C[C@@H]1[C@H](O[C@@H]2O[C@H](CO)[C@@H](O)[C@H](O)[C@H]2O)OC=C(C(=O)O)[C@H]1CCOC(=O)/C=C/c1ccc(O)c(O)c1`, the max response with CRL-7250 was 1.95%; in the test with HEK293, 4.3%; in the test with HaCat, -20.8%; in the test on NIH3T3 it was 0.24%. Moreover, in the test on KB-3-1, the call was inactive.

As to `c1ccc(N2CCN(CCc3nn[nH]n3)CC2)cc1`, the max response was 4.82% in the test on CRL-7250; -5.85% with HEK293; -17.8% in the test on HaCat; 7.49% with KB-3-1; 1.1% in the test on NIH3T3.

Regarding `Nc1ncnc2c1nc(N)n2[C@@H]1O[C@H](CO)[C@@H](O)[C@H]1O`, the Potency in the test on CRL-7250 is 2.59 µM (active); in the test on HEK293 it was 1.64 µM (active); with HaCat, 0.58 µM (active); in the test on KB-3-1, 4.61 µM (active); in the test on NIH3T3, 4.11 µM (active).

As to `C[C@@H]1O[C@@H](O[C@H]2[C@H](O[C@H]3[C@H](O)[C@@H](C(=O)O)O[C@@H](O[C@H]4CC[C@@]5(C)C(CC[C@]6(C)C5CC[C@]57OC[C@@]8(CCC(C)(C)CC85)[C@H](O)C[C@]76C)C4(C)C)[C@@H]3O[C@@H]3O[C@H](CO)[C@@H](O[C@@H]4OC[C@@H](O)[C@H](O)[C@H]4O)[C@H](O)[C@H]3O)O[C@H](CO)[C@H](O)[C@@H]2O)[C@H](O)[C@H](O)[C@H]1O` (stereo not given in full), the max response is -4.31% with CRL-7250, -0.169% in the test on HEK293, 1.4% in the test on HaCat and 2.61% in the test on NIH3T3. Moreover, the compound was classed as inactive with KB-3-1.
